ELG1 DNA repair = inhibitors of ELG1-dependent DNA repair in HEK293T cells; HEK293T ELG1-luciferase reporter, luminescence, 16 h; DNA damage induced by 5-fluorouridine; Potency, µM (top dose mostly 46.1 µM), inactives show at the highest dose activity change, negative = inhibition, most hits filed as inhibitors; 330,000 tested, 2.3% active; further: on the % scale 0 is the no-effect control and ±100 the full control effect; nearly all actives have a fitted effect of over 55% in size
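Cells (2,000 per well) received 5-fluorouridine plus test compound or DMSO and were incubated 16 hr at 37 °C, 5% CO2. Luciferase activity was read by luminescence 30 min after ONE-Glo addition; signal suppression marked inhibition of damage-induced ELG1 function.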
Rab9 prom act = activators of Rab9 promoter; Huh7 Rab9 promoter-luciferase reporter, luminescence, 24 h; 320,000 tested, 2.8% active; AID 485297; Potency, µM (titrated, usually from 9.22 µM), without a hit: at the highest dose activation, negative = inhibition, actives largely listed as activators; further: % of control where 0% means no effect; nearly all actives have a fitted effect of over 60% in size
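Huh7 cells stably carrying Rab9 promoter–luciferase reporter, plated 1500 cells/well, compound added after 2 h and incubated 24 h at 37 °C; luciferase luminescence then read after 10 min with detection reagent.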
FLuc modulator = inhibits or activates purified firefly luciferase, miR-21 counter-screen | Potency, µM (titrated, usually from 57.5 µM), for the others: at the highest dose activity change, negative = inhibition, most hits filed as inhibitors | purified FLuc, Km substrates, luminescence inhibition | 360,000 tested, 6.9% active | P08659;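 further: plate controls were vehicle for no effect and reference inhibitor for full effect; nearly all actives have a fitted effect of over 55% in size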
Target sequence (P08659 whole entry, looked up): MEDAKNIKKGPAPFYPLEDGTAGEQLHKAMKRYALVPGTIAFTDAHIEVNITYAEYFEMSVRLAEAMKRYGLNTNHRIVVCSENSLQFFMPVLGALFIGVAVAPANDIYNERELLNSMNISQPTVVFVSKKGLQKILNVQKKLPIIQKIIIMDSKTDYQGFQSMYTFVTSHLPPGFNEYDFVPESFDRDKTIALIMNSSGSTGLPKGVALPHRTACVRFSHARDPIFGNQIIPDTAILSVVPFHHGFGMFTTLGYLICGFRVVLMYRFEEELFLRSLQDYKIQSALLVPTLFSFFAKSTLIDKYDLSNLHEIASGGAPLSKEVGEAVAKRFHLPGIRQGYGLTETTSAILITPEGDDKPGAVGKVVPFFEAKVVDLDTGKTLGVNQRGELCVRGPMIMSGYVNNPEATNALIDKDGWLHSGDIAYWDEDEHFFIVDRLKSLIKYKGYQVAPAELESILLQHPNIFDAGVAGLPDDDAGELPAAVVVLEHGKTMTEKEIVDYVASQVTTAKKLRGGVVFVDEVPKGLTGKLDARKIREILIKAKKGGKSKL
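Biochemical qHTS of compounds, final roughly 60 µM downward over six points, against 10 nM purified firefly luciferase using Km concentrations of substrates (10 uM D-luciferin, 10 uM ATP) in Tris acetate pH 7.5 buffer; luminescence output.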
SMN2 splice enh = enhancers of SMN2 splice variant expression. Potency, µM (titrated, usually from 46.1 µM), for inactives: at the highest dose activity change, positive = activation, hits mostly activators. 210,000 tested, 2.8% active. HEK293 SMN2-luciferase splicing reporter, luminescence, 30-36 h; further: % of control where 0% means no effect; nearly all actives have a fitted effect of over 55% in size
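HEK293 cells carry an SMN2 minigene-luciferase reporter in which exon 7 inclusion puts luciferase in frame. Cells were seeded at 2000 cells/well, attached for 10-12 hours, then exposed to compounds for 30-36 hours at 37C before ONE-Glo luminescence.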
NPC1 prom act = activators of NPC1 promoter; 320,000 tested, 2.4% active; AID 485313; Potency, µM (doses to about 9.22 µM), inactives show top-dose activation, usual class: activators; Huh7 NPC1 promoter luciferase reporter, 24 h; further: % of control where 0% means no effect; nearly all actives have a fitted effect of over 60% in size
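Stable NPC1-promoter luciferase Huh7 line; cpd (DMSO) 24 h, 37 °C, 5% CO2; Amplite luciferase reagent 10 min RT; luminescence readout. qHTS format.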
ELG1 genotox = genotoxicity induction in ELG1-luciferase HEK293T cells; 330,000 tested, 1.3% active; AID 504466; HEK293T ELG1-luciferase reporter, luminescence, 16 h; Potency, µM (series often up to 46 µM), for inactives: at the highest dose activity change, positive = activation, actives largely listed as activators; further: % of control where 0% means no effect; nearly all actives have a fitted effect of over 60% in size
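HEK293T cells expressing luciferase-tagged ELG1 were treated with compound or DMSO for 16 hr at 37°C. Luciferase activity was then read after 30 min with ONE-Glo at room temperature; rising signal flags genetic stress.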
An asterisk follows results filed as active; ? = inconclusive; / = no result given; [ ] = remark or other dose. This is a sample that favours compounds with a hit; in the whole collection about 9.4% have one here. The call rests on the fitted dose curve; in most records, active means well fitted curve in the direction sought with a large enough effect; inconclusive means small, poorly fitted or top-dose-only effect, or another doubt; inactive means no such curve, though single readings can be large; an effect the other way counts as inactive or inconclusive. Potency means the concentration at half of the fitted maximal effect.

SMILES | ELG1 DNA repair | Rab9 prom act | FLuc modulator | SMN2 splice enh | NPC1 prom act | ELG1 genotox
CC(C)(C)c1ccc(/C=N/NC(=O)C2CCCC2)cc1 | ? | ? | 19µM* | / | ? | ?
Cc1ccc(/C=N/NC(=O)c2ccc(C(=O)N/N=C/c3ccc(C)s3)o2)s1 | -6.0% | -1.3% | ? | 0.8% | 6.5% | 9.8%
Cc1cc(=O)oc2cc(NC(=O)c3cccc(S(=O)(=O)N(C)C)c3)ccc12 | ? | 0.891µM* | ? | / | 1.26µM* | ?
CC(=O)c1cc2c(C)c(C(=O)c3ccccc3)oc2cc1O | ? | 1.58µM* | 0.536µM* | -6.5%[1.84 µM] | 3.98µM* | ?
COc1ccc2cc(-c3cn4c(n3)sc3cc(F)ccc34)c(=O)oc2c1 | / | / | 9.53µM* | / | / | /
O=C(Nc1ccc(F)cc1)c1ccc2c(c1)NC(=O)c1ccccc1S2 | / | / | -2.5% | -69.6% | / | /
COc1ccc(S(=O)(=O)N(CCc2ccccc2)CC(=O)NCc2ccc(C)cc2)cc1 | / | / | -15.0% | 0.1% | / | /
COc1ccc(NC(=O)COCc2cc(-c3ccco3)on2)cc1Cl | / | / | -14.3% | / | / | /
COc1ccc(Nc2nc(C)cc(C)n2)cc1Cl | ? | ? | 19µM* | / | ? | ?
COc1ccccc1CC(=O)Nc1ccc2nc(C)sc2c1 | ? | 21.0% | 16.9µM* | / | 17.0% | ?
COc1ccc(/C=N/Nc2ccc(C(=O)O)cc2)cc1OC | ? | 0.316µM* | 1.35µM* | / | 0.316µM* | ?
COc1ccc2c(c1)CC(NC(=O)Nc1ccc(NC(C)=O)cc1)CO2 (centres undefined) | / | / | -0.8% | / | / | /
Cc1ccc(NC(=O)C2CCCN(c3ncccn3)C2)cc1F (centres undefined) | ? | ? | 10.7µM* | 17.8µM* | 3.55µM* | 9.2µM*
COc1ccc(NC(=O)N2CCc3nc(-c4ccccc4)c4c(c3C2)CO[C@@H](C)C4)cc1 | / | / | / | 7.8%[9.22 µM] | / | /
COc1ccc([N+](=O)[O-])cc1NC(=O)Nc1ccc(OC)c(OC)c1 | 14.6µM* | -3.5% | -10.7% | -29.6% | -0.4% | -6.0%
COc1ccc(OCC(=O)Nc2ccc3c(c2)nc(CCNC(C)=O)n3C)cc1 | 2.4% | 3.9% | 3.5% | / | -2.8% | -3.3%
CCOc1ccc(C2C(=O)N(C3CCCCCC3)CC(=O)N2CCc2ccccc2)cc1OC (centres undefined) | / | / | -1.1% | / | / | /
COc1cc(O)ccc1C(C)=O | / | / | / | 2.8% | / | /
COc1ccc2c(c1)c(=O)oc1c(C)c(OC(C)C(=O)NCC3CCC(C(=O)O)CC3)ccc12 (centres undefined) | 0.0% | 4.9% | 15.1µM* | / | 7.8% | 9.1%
COc1ccc(N(CC(=O)NCCc2ccccc2)S(=O)(=O)c2ccc(OC)c(OC)c2)cc1 | / | / | 0.6% | -8.3% | / | /
CCN(CC)CCN(Cc1cc2ccc(C)cc2[nH]c1=O)C(=S)Nc1ccccc1C(=O)OC | -1.1% | -1.6% | -2.3% | / | -1.1% | -3.5%
CCCN1CCC(=O)N([C@H](CSc2ccc(C)cc2)c2ccccc2)CC1 | ? | ? | 15.1µM* | / | ? | 11.0%
Cc1nc(C(=O)Nc2ccccc2)sc1C(=O)Nc1ccccc1 | ? | 3.55µM* | 13.5µM* | / | 3.55µM* | 19.4%
COc1ccc(C(=O)Nc2cc3c(cc2C(=O)O)OCCCO3)c(OC)c1 | 6.0% | 0.3% | -15.3% | / | -5.3% | 4.4%
COc1ccccc1NC(=O)c1cc2c([nH]c1=O)CC(C)(C)CC2=O | / | / | -14.1% | 12.5% | / | /
SMILES | ELG1 DNA repair | Rab9 prom act | FLuc modulator | SMN2 splice enh | NPC1 prom act | ELG1 genotox
O=C(Nc1nc2ccccc2[nH]1)c1cccc(Cl)c1 | ? | 0.708µM* | 2.13µM* | / | 1µM* | 16.4µM*
O=C(Nc1ccc2c(c1)OCCO2)C1CCN(c2ncccn2)CC1 | ? | 27.8% | 15.1µM* | 24.0% | 8.4% | ?
COc1cccc(C(c2sc3nc(-c4ccco4)nn3c2O)N2CCOCC2)c1 (centres undefined) | / | / | -2.6% | / | / | /
Cc1csc(NC(=O)Cc2c(F)cccc2Cl)n1 | ? | 3.16µM* | ? | / | 3.55µM* | ?
COc1ccccc1N1CCN(C(=O)c2oc3c(c2C)C(=O)CC(C)(C)C3)CC1 | 20.6µM* | -10.0% | 4.0% | / | -5.7% | -16.4%
OCCc1ccc(O)c(-n2nc3ccccc3n2)c1 | ? | 25.9% | 15.1µM* | / | 22.8% | ?
O=C(NC(=S)N1CCN(Cc2ccc3c(c2)OCO3)CC1)c1ccc(Cl)cc1 | ? | -3.7% | 1.7% | -20.8% | -0.1% | -9.0%
O=C(CSc1nc(-c2ccco2)cc(C(F)(F)F)n1)Nc1ccc(C(=O)N2CCCCC2)cc1 | 4.61µM* | -30.7% | -4.2% | -59.4% | -13.6% | -6.6%
COc1ccccc1C(=O)COC(=O)/C=C/c1ccccc1 | ? | 26.1% | 13.5µM* | / | 25.8% | 20.2%
COc1cccc(OC)c1C(=O)NC1C(=O)N2C1SC(C)(C)C2C(=O)O (centres undefined) | / | / | / | -10.1% | / | /
Cc1cccc(OCCCC(=O)Nc2ccc(S(=O)(=O)Nc3onc(C)c3C)cc2)c1 | -0.3% | 1.8% | -0.5% | 9.5% | 0.3% | -2.1%
CCN(CC)CCOC(=O)/C=C/c1ccccc1 | 29.1% | 1.4% | 0.0% | / | -1.7% | 2.0%
Cc1ncsc1C(=O)Nc1nc2c(s1)CCCC2 | ? | 1µM* | 7.57µM* | 11.2µM* | 2.51µM* | ?
O=C(Nc1ccc2c(c1)OCO2)c1ccc(COc2ccc3c(c2)CCC3)o1 | ? | 3.98µM* | 19µM* | 11.2µM* | ? | ?
COC(=O)c1ccc(Nc2ncnc3c2cnn3-c2ccccc2)cc1 | / | / | 1.8% | / | / | /
O=C(N/N=C/c1cc(Br)ccc1O)c1cccc(N2CCCC2=O)c1 | ? | -30.0% | 16.9µM* | -89.8% | -24.3% | ?
COc1cc(/C=N/NC(=O)C(N)=O)ccc1OC(=O)c1cccs1 | 12.5% | -2.9% | -1.4% | 6.5% | -2.0% | 0.6%
CCN1CCN(Cc2ccc(NC(=O)Nc3ccccc3)cc2)CC1 | ? | 1.41µM* | 6.01µM* | -3.1% | 2.82µM* | 6.51µM*
